The record followed here is ChEMBL document CHEMBL3988442, “University of Dundee, Small-Polar-MMV Screening Library” (2021).

Design in all cases: scale not given: direction of the effect not stated beside the values
Test [1] has as its target Protein translocase subunit SecA (Escherichia coli (strain K12)) (UniProt P10408). As to the kind of experiment: Assay to Identify E. coli SecA ATPase Inhibitors. The format is functional. As to conditions: 30 µM.
Test [2] addresses T1, Ubiquitin-activating enzyme e1, putative (Leishmania donovani (strain BPK282A1)) (UniProt E9BSI1).
T1 sequence (whole entry): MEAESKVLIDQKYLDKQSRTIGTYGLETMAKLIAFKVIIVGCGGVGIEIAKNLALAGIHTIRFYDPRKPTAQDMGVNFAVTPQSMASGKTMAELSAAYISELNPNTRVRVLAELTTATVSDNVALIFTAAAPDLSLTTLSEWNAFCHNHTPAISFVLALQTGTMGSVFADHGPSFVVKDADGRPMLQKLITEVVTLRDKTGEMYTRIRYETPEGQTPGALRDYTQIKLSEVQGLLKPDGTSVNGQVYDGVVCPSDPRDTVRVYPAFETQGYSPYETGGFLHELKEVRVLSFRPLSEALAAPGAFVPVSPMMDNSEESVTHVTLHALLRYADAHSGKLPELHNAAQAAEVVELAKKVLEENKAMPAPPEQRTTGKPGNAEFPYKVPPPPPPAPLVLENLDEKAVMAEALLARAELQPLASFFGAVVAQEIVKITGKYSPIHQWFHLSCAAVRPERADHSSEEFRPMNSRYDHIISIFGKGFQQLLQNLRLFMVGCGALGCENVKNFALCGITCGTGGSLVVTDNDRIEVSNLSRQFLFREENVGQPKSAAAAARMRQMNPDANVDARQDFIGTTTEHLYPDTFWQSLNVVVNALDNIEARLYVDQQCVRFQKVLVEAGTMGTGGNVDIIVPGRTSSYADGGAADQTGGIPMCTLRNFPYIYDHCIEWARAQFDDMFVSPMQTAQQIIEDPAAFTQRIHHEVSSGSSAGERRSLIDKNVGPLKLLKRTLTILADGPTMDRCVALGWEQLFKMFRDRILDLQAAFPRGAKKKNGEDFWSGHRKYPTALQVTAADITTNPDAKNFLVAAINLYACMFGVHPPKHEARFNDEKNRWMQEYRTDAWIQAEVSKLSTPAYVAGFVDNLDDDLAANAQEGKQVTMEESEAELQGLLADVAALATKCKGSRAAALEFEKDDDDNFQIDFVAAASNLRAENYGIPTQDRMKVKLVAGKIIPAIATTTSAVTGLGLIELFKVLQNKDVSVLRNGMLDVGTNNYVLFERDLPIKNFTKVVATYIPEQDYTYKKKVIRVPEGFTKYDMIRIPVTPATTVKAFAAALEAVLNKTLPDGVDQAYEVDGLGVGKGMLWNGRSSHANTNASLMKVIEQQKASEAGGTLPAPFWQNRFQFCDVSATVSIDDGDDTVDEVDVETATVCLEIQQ
In words: Leishmania donovani Ubiquitin Activating Enzyme (LdE1). It counts as functional. The settings on record: 30 µM.

Test [3] addresses AMP-activated protein kinase, AMPK (Homo sapiens) (UniProt P54646+O43741+P54619+Q9UGJ0+Q9Y478+Q13131+Q9UGI9). In words: AMP-dependent Kinase enzyme assay. An in vitro enzyme assay that detects ADP turnover that is directly proportional to AMPK activity. This uses naive AMPK that is activated during the assay with MK-8722. The format is functional. As to conditions: 30 µM.
The target in test [4] is Sialic acid-binding Ig-like lectin 9 (Homo sapiens) (UniProt Q9Y336). In words: Hs-Siglec9 ALPHAscreen SOP 20170721. The settings on record: 10 µM. (In general: In Alpha technology, singlet oxygen from a donor bead excites a nearby acceptor bead.)
Sialic acid-binding Ig-like lectin 9 (Homo sapiens), sequence (Q9Y336 whole entry): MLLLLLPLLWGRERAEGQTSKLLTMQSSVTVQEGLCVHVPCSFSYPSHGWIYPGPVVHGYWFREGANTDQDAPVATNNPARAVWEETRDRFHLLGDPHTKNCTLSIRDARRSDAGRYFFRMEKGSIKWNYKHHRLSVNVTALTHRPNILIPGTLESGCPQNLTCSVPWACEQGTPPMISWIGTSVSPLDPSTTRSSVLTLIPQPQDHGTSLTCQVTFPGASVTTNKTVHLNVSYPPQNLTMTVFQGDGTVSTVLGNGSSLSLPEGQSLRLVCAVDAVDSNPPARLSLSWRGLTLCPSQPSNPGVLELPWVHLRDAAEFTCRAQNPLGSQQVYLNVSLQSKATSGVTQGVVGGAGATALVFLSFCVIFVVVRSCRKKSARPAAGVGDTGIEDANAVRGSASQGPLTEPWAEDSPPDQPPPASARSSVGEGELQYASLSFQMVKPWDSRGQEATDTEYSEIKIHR
A further test relates to Trypanosoma cruzi. As to the kind of experiment: Trypanosoma cruzi phosphomannomutase and mannose-1-phosphate guanylyltransferase assay. It counts as functional. As to conditions: 10 µM.
The target of test [5] is T2, Arginase-2, mitochondrial (Homo sapiens) (UniProt P78540).
T2 sequence (whole entry): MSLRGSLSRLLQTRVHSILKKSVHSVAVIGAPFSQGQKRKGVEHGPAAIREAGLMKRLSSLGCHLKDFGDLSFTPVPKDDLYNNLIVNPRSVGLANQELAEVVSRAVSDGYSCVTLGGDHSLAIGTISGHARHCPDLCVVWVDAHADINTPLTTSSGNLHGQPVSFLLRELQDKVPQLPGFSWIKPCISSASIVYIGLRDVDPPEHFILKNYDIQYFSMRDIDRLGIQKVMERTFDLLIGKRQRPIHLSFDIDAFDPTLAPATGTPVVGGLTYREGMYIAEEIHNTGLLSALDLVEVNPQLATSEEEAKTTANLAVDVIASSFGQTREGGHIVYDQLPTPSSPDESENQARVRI
In words: in vitro enzyme assay to detect the production of urea directly proportional to the activity of Arginase II. Further: in the data most compounds retested in dose-response had high values. The format is functional. As to conditions: 33.3 µM.

The target in test [6] is T3, Proteasome subunit beta (Trypanosoma cruzi) (UniProt O96673).
T3 sequence (whole entry): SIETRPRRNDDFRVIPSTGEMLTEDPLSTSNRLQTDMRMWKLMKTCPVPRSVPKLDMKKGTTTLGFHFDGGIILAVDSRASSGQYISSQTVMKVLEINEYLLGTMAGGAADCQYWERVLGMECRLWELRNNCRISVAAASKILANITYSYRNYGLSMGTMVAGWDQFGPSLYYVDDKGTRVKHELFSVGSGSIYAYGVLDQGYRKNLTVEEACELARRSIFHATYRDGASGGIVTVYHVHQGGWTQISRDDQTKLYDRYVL
In words: Trypanosoma cruzi proteasome chymotrypsin-like activity (TcProtChymo) assay. Further: in the data most compounds retested in dose-response had high values. As to conditions: 9.37 µM. The format is functional.

The species named for another test is Homo sapiens. As to the kind of experiment: To identify inhibition of the IFN signalling (Jak-Stat) pathway via expression of an eGFP reporter gene under the control of an IFN-stimulated response element (ISRE) containing MxA promoter. The format is functional. The settings on record: 30 µM. (In general: In a reporter assay the amount or activity of a reporter protein is the signal.)

The target of test [7] is T4, Tyrosyl-tRNA synthetase, putative (Trypanosoma cruzi (strain CL Brener)) (UniProt Q4DSP6).
T4 sequence (whole entry): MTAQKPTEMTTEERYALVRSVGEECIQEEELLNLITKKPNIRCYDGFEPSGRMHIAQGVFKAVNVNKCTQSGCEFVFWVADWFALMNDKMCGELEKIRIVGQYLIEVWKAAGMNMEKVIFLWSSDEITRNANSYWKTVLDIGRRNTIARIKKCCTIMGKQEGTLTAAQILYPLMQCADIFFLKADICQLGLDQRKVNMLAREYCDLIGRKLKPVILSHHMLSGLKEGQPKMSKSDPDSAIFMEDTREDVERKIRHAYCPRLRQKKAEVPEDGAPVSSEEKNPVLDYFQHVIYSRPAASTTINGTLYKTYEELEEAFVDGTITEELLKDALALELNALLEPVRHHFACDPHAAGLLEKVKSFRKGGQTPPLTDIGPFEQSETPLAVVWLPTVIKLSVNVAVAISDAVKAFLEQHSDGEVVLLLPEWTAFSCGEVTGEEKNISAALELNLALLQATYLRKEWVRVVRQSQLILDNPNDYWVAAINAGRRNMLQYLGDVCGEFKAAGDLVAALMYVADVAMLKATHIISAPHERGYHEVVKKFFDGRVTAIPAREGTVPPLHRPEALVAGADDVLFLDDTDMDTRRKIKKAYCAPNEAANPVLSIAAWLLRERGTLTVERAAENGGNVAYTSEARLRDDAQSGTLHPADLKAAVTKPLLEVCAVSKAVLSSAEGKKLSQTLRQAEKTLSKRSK
As to the kind of experiment: Trypanosoma cruzi tyrosyl tRNA synthetase (TcYRS) _High Tyrosine SOP. Further: in the data most compounds retested in dose-response had high values. The format is functional. As to conditions: 30 µM.

In test [8] the target is T4, Tyrosyl-tRNA synthetase, putative (Trypanosoma cruzi (strain CL Brener)). As to the kind of experiment: Trypanosoma cruzi tyrosyl tRNA synthetase (TcYRS) SOP. The format is functional. The settings on record: 30 µM.
In test [9] the target is Chromo domain-containing protein 1 (Saccharomyces cerevisiae (strain ATCC 204508 / S288c) (Baker's yeast)) (UniProt P32657). As to the kind of experiment: ScCHD-1 Enzyme Inhibition Assay. Further: in the data most compounds retested in dose-response had high values. The format is functional. As to conditions: 30 µM.
Chromo domain-containing protein 1 (Saccharomyces cerevisiae (strain ATCC 204508 / S288c) (Baker's yeast)), sequence (P32657 whole entry, the tested form may be a part): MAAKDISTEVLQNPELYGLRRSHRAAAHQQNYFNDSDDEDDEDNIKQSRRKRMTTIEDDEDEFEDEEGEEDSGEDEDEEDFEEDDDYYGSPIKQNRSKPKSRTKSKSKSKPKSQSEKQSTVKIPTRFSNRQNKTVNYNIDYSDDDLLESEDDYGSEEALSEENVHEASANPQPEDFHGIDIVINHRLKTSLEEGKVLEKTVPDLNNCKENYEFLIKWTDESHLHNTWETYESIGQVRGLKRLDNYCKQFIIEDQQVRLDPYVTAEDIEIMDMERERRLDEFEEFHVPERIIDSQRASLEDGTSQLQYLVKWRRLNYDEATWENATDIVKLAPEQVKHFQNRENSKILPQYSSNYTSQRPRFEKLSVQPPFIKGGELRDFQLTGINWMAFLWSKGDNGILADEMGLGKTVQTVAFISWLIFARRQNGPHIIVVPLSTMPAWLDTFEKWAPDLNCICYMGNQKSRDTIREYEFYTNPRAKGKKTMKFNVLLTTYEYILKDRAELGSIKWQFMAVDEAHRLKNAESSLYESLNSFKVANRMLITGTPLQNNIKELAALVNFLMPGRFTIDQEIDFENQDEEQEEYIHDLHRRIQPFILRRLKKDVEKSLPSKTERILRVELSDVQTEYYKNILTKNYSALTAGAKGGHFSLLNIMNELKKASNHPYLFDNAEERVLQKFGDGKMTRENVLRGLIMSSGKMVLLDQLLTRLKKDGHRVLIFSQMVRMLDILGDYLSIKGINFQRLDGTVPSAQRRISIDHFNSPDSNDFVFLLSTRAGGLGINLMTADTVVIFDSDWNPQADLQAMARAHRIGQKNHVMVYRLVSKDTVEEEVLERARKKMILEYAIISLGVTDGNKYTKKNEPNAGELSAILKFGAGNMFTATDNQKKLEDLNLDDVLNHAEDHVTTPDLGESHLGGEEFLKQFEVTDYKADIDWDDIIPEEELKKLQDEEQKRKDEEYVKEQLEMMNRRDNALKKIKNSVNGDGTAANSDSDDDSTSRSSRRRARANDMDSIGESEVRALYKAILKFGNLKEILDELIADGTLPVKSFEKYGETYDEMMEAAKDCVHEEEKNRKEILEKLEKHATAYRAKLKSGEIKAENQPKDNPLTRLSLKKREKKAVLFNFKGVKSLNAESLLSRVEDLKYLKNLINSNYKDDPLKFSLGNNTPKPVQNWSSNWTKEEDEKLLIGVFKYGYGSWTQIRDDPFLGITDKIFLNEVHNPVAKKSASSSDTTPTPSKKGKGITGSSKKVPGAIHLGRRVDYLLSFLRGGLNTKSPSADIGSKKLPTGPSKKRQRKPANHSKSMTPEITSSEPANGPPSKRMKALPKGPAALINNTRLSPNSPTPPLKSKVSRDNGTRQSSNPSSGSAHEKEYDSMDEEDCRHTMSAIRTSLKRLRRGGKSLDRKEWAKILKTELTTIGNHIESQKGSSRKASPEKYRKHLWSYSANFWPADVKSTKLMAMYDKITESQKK

Each structure is given as a SMILES string. For some of these results: Results with a measured potency or affinity are listed apart.

Protein translocase subunit SecA (Escherichia coli (strain K12)), sequence (P10408 whole entry): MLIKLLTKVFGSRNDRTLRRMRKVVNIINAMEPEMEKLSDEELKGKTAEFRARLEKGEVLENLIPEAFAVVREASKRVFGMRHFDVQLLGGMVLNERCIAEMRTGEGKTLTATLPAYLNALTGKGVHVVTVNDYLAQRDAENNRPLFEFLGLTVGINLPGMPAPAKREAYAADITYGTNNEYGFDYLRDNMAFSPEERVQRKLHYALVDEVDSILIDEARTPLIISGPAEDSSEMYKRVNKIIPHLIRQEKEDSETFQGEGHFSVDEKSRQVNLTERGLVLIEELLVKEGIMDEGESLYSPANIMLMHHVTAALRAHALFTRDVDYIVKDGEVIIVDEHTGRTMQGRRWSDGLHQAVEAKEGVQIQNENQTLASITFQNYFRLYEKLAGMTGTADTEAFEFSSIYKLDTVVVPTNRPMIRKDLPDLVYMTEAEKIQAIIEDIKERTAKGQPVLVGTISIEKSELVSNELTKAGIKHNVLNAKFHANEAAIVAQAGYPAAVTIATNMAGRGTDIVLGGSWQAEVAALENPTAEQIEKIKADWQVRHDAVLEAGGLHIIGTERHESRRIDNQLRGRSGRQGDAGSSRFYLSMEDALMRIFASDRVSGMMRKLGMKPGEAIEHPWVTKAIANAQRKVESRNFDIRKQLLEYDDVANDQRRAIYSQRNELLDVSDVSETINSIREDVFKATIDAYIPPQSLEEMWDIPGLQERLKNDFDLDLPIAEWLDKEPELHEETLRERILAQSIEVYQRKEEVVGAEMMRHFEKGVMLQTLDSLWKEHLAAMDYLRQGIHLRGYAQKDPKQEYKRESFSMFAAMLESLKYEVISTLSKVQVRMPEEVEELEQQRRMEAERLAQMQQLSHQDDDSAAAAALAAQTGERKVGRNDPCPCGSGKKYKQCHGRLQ

With `COc1cc(C(=O)N2CCC(c3n[nH]c(C4CC4)n3)CC2)ccc1C`, the Percent Effect was -4.66% in [1]; -1.27% in test [2]; 6.11% in test [3]; -3.19% in test [4]; -1.33% in the test with Trypanosoma cruzi; 2.37% in test [5]. Besides, the Percent Effect in [6] is -0.686%; in the test filed under Homo sapiens it was 8.43%; in test [7], 1.04%; in test [8], -2.53%; in test [9], -30.5%.
Turning to `CC(=O)N(Cc1noc(C)n1)C1CCN(Cc2ccncc2Cl)C1` (stereo unspecified), the Percent Effect was -3.16% in test [1]; 16.5% in test [2]; -1.3% in test [3]; 0.699% in test [4]; -1.95% with Trypanosoma cruzi; 2.8% in test [5]. Besides, the Percent Effect in test [6] is 12.5%; in the test listed under Homo sapiens, 8.22%; in test [7], 3.12%; in [8], 12.7%; in test [9] it was -16%.
For `CCCS(=O)(=O)N1CCOCC2(CCN(c3ccccn3)C2)C1` (stereo unspecified), the Percent Effect is -1.74% in [1]; 1.33% in test [2]; -1.28% in test [3]; 4.69% in [4]; -6.88% with Trypanosoma cruzi; 1.58% in test [5]. For the same compound, the Percent Effect in test [6] was 3.88%; in the test listed under Homo sapiens, 3.94%; in [7], -3.17%; in [8] it was 5.13%; in [9], -4.27%.
`O=C(NCC1OCCc2cn(CC3CC3)nc21)c1ccsc1` (stereo unspecified): the Percent Effect in test [1] is -5.87%; in test [2], 18.2%; in test [3] it was 2.23%; in test [4], -1.55%; in the test on Trypanosoma cruzi, 3.65%; in test [5] it was 1.94%. Also, the Percent Effect is 12.2% in test [6]; 8.57% in the test listed under Homo sapiens; 2.12% in test [7]; 14.1% in test [8]; -7.27% in [9].
Turning to `O=C(NCc1cncc2c1CCN(Cc1cccc(F)c1)C2)C1CC1`, the Percent Effect in test [1] was -4.48%; in [2], 0%; in test [3] it was 5.3%; in test [4] it was 4.67%; in the test with Trypanosoma cruzi it was -3.97%; in test [5] it was -5.59%. Moreover, the Percent Effect in test [6] was 7.96%; in the test filed under Homo sapiens, 9.89%; in [7] it was -5.21%; in [8], 6.17%; in test [9], 2.56%.
Turning to `CC(NC(=O)NCCCN(C)C)c1ccc2c(c1)CCC(=O)N2` (stereo unspecified), the Percent Effect was -3.72% in test [1]; 13% in test [2]; 0.292% in [3]; -0.949% in test [4]; 10.1% in the test with Trypanosoma cruzi; -6.05% in [5]. Besides, the Percent Effect in [6] was 15%; in the test listed under Homo sapiens, -16.2%; in [7], 8.74%; in [8], 21.9%; in [9], -6.2%.
As for `Cc1cc(N2CCCC2c2cnccn2)ncn1` (stereo unspecified), the Percent Effect in [1] was -2.62%; in test [2], 6.76%; in test [3] it was 8.11%; in test [4], 0.00484%; with Trypanosoma cruzi, -2.37%; in test [5], 0.696%. Moreover, the Percent Effect in test [6] was 7.02%; in the test filed under Homo sapiens, 5.1%; in test [7] it was 8.6%; in test [8] it was 14.3%; in test [9], -2.99%.
Consider `N#Cc1ccc(OCCCN2CCc3cncnc3C2)cc1`, for which the Percent Effect was -5.04% in test [1]; 5.06% in [2]; -14.8% in test [3]; 5.6% in test [4]; -3.68% in the test on Trypanosoma cruzi; -3.04% in [5]. The Percent Effect in test [6] is -6.14%; in the test filed under Homo sapiens, 18.3%; in [7], -0.493%; in test [8], 11.4%; in test [9], -4.55%.
Turning to `CCOc1nnc(CN(C)C2CCCN(c3cccnn3)C2)s1` (stereo unspecified), the Percent Effect in [1] was -2.38%; in test [2] it was 10.5%; in test [3] it was -2.62%; in test [4], -6.38%; in the test with Trypanosoma cruzi, 7.5%; in test [5], -11.8%. For the same compound, the Percent Effect in [6] was 17.9%; in the test filed under Homo sapiens, -12.4%; in test [7] it was 7.45%; in [8], 18.2%; in test [9], -4.02%.
Turning to `Cc1nc(C)n(C2CCCN(C(=O)c3ccc(NC4CC4)nc3)C2)n1` (stereo unspecified), the Percent Effect is -2.93% in test [1]; -5.41% in test [2]; 2.71% in test [3]; 10.3% in test [4]; 2.14% in the test with Trypanosoma cruzi; -4.25% in test [5]. For the same compound, the Percent Effect is -3.77% in [6]; 8.24% in the test filed under Homo sapiens; 1.98% in test [7]; 6.1% in [8]; 4.04% in test [9].
Turning to `Cc1noc(C2CCCN(C(=O)c3ccc(Br)o3)C2)n1` (stereo unspecified), the Percent Effect in [1] is -6.46%; in test [2], 13%; in test [3], -5.37%; in [4], -19.7%; with Trypanosoma cruzi it was 7.54%; in [5], -4.84%. Moreover, the Percent Effect in [6] is 13.8%; in the test listed under Homo sapiens it was 1.55%; in test [7] it was 3.81%; in test [8] it was 21.2%; in test [9] it was -17.1%.
